Reference: PubChem BioAssay
For some of these results: Results with a measured potency or affinity are listed apart. Activity calls are given as the source filed them. Unless noted, the rule behind the calls is not given here.

How the values were obtained:
[1] = antimalarial activity against Dd2 strain (AID 2302;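 active = growth inhibition above 50% at the single 2 µM test dose, taken to imply half-maximal potency below 2 µM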;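 note: 0% = DMSO untreated growth and 100% = chloroquine plus artemisinin killed control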); settings: P. falciparum Dd2 in RBCs, LDH growth readout, 72 h; at 2 µM; stronger effect = higher value
[2] = human hepatoma cell viability loss – ATP luminescence, cytotoxicity control for P. falciparum antimalarial project, primary screen (AID 2303;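 active = inhibition above 50%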;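 note: 0% = DMSO wells and 100% = digitonin-killed cells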); settings: HepG2 viability, 24-48 h, at 10 µM, stronger effect = higher value
[3] = target: L-lactate dehydrogenase (Plasmodium falciparum (isolate CDC / Honduras)) (UniProt Q27743); experiment: PfLDH activity inhibition – cell lysate, 3D7 strain, counter-screen for P. falciparum growth inhibition project (AID 2304);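 note: 0% = vehicle and 100% = reference inhibitor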; settings: P. falciparum 3D7 crude extract, LDH APAD/NBT absorbance; at 2 µM; stronger effect = higher value
Chain of L-lactate dehydrogenase (Plasmodium falciparum (isolate CDC / Honduras)) (Q27743 whole entry, looked up): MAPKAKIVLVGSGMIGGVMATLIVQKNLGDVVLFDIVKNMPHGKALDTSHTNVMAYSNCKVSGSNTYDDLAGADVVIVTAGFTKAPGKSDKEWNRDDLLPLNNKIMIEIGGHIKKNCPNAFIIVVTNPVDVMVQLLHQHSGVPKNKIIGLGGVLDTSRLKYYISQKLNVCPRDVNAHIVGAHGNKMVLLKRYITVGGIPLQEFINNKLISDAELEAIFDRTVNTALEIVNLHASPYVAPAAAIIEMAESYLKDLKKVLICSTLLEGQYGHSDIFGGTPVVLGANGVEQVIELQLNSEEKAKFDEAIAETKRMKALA

[4] = inhibition of 3D7 malaria parasite growth – strain 3D7 (AID 2306);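 note: 0% = DMSO wells and 100% = chloroquine plus artemisinin control wells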; settings: P. falciparum 3D7 erythrocytic growth, LDH absorbance, 72 h; at 2 µM; stronger effect = higher value
[5] = target: Calcium-dependent protein kinase 1 (Plasmodium falciparum (isolate 3D7)) (UniProt P62344); experiment: PfCDPK1 kinase inhibitors, biochemical, TCAMS library (AID 1159585; cut-off not given, nearly all actives have IC50 up to about 0.98 µM;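 note: inhibitors leave more ATP so luminescence rises with inhibition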); settings: recombinant PfCDPK1, Kinase-Glo ATP depletion luminescence
Chain of Calcium-dependent protein kinase 1 (Plasmodium falciparum (isolate 3D7)) (P62344 whole entry, looked up): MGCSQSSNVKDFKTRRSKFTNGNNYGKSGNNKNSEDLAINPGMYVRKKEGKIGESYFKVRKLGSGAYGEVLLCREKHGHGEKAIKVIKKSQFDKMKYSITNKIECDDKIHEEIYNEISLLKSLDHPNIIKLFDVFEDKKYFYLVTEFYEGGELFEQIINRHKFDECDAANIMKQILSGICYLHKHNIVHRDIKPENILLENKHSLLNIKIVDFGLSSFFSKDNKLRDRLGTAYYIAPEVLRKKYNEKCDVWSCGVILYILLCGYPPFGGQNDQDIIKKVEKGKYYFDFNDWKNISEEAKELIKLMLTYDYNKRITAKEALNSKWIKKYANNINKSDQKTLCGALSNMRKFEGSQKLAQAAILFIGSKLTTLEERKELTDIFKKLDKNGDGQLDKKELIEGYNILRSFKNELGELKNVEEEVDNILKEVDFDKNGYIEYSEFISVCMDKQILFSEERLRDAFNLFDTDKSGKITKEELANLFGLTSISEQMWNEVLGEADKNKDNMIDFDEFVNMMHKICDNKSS

[6] = target: Plasmodium falciparum protein kinase 6 (PK6, PF3D7_1337100) (UniProt Q8IDW1); experiment: PfPK6 kinase inhibitors, biochemical, TCAMS library (AID 1159586); settings: recombinant PfPK6, Kinase-Glo ATP depletion luminescence
Chain of Plasmodium falciparum protein kinase 6 (PK6, PF3D7_1337100) (Q8IDW1 1-305): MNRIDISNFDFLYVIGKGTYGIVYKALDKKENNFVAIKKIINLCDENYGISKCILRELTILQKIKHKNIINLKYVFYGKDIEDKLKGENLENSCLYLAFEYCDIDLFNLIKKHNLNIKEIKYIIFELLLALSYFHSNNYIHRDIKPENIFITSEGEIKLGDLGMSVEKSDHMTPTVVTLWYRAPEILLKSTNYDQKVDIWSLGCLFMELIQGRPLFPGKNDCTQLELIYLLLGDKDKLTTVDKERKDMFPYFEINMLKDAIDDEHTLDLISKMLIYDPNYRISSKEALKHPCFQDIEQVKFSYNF

[7] = target: Protein kinase 7 (PK7), Plasmodium falciparum 3D7 (PF3D7_0213400) (UniProt Q7YTF7); experiment: inhibition of Plasmodium PK7 catalytic activity – biochemical, TCAMS antimalarial set, Kinase-Glo luminescence (AID 1159587); settings: recombinant PfPK7, Kinase-Glo ATP depletion luminescence
Chain of Protein kinase 7 (PK7), Plasmodium falciparum 3D7 (PF3D7_0213400) (Q7YTF7 1-343): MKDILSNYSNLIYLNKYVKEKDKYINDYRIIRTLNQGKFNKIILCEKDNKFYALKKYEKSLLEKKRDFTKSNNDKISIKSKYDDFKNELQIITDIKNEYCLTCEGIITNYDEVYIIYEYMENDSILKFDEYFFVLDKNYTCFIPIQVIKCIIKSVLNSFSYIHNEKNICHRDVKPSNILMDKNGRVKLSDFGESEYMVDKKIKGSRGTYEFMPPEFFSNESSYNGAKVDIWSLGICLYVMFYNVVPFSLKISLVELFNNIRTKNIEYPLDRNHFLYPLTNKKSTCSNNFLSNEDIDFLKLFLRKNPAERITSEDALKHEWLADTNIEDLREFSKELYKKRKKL

[8] = target: Calcium-dependent protein kinase 4 (Plasmodium falciparum (isolate 3D7)) (UniProt Q8IBS5); experiment: PfCDPK4 kinase inhibitors, biochemical, TCAMS library (AID 1159588; cut-off not given, nearly all actives have IC50 up to about 0.91 µM); settings: recombinant PfCDPK4, Kinase-Glo ATP depletion luminescence
Chain of Calcium-dependent protein kinase 4 (Plasmodium falciparum (isolate 3D7)) (Q8IBS5 whole entry, looked up): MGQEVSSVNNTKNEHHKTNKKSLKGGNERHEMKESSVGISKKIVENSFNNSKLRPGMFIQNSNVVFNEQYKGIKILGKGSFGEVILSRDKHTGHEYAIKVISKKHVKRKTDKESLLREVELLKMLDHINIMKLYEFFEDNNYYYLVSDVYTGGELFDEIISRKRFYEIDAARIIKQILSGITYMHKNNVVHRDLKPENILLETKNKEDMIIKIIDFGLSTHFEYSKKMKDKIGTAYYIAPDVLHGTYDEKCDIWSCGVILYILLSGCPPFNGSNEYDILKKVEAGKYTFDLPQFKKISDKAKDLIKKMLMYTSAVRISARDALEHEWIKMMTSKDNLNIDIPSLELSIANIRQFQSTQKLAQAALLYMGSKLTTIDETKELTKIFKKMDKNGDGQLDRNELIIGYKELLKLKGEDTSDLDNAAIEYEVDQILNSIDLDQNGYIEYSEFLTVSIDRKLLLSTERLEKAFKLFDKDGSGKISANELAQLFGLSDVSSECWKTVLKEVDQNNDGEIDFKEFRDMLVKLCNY

O=C(Nc1ccc(OC2CCN(Cc3ccc(F)cc3)C2)cc1)c1cccs1 (stereo not drawn)
active: growth inhibition [1] 92% | growth inhibition [4] 94%
inactive: inhibition [2] 2% | inhibition [3] 4% | outcome [5] | outcome [6] | outcome [7] | outcome [8]

C=CCOC(=O)N1CCC(CNCc2cccc(-c3ccc(-c4nc5ccc(C(F)(F)F)cc5[nH]4)cc3)c2)C1 (stereo not drawn)
inactive: inhibition [2] 28% | inhibition [3] -3% | outcome [5] | outcome [6] | outcome [7] | outcome [8]
active: growth inhibition [1] 96% | growth inhibition [4] 102%

Clc1ccc(CNCCCCCCNCc2ccc(Cl)cc2)cc1
inactive: growth inhibition [1] 28% | inhibition [3] 1% | outcome [5] | outcome [6] | outcome [7] | outcome [8]
active: inhibition [2] 53% | growth inhibition [4] 96%

O=C(Cc1cccc2ccccc12)NC1CCN(c2ccnc3cc(Cl)ccc23)C1 (stereo not drawn)
active: growth inhibition [1] 97% | growth inhibition [4] 82%
inactive: inhibition [2] 13% | inhibition [3] -2% | outcome [5] | outcome [6] | outcome [7] | outcome [8]

Cc1cc(N[C@@H](CC(C)C)C(=O)NCCOc2ccccc2)nc(NCCOc2ccccc2)n1
inactive: growth inhibition [1] 6% | inhibition [2] -4% | inhibition [3] -2% | outcome [5] | outcome [6] | outcome [7] | outcome [8]
active: growth inhibition [4] 89%

O=C(C=Cc1cc([N+](=O)[O-])ccc1Cl)N1CCC(CCN2CCC(c3c[nH]c4ccccc34)CC2)CC1
inactive: growth inhibition [1] 26% | inhibition [2] 25% | inhibition [3] -2% | outcome [5] | outcome [6] | outcome [7] | outcome [8]
active: growth inhibition [4] 92%

COc1c(C(=O)NC2CCN(Cc3ccccc3)C2)cnc2ccccc12 (stereo not drawn)
inactive: growth inhibition [1] 12% | inhibition [2] 2% | inhibition [3] -4% | outcome [5] | outcome [6] | outcome [7] | outcome [8]
active: growth inhibition [4] 86%

O[C@@H](c1ccc2ccccc2c1)[C@@H]1CN(CCc2ccccc2)CC[C@@]1(O)c1ccccc1
inactive: inhibition [2] 1% | inhibition [3] 1% | outcome [5] | outcome [6] | outcome [7] | outcome [8]
active: growth inhibition [1] 96% | growth inhibition [4] 99%

COc1ccc(CN(C)CCCOc2ccc(NC(=O)c3cccc4c(=O)c5cccc(F)c5[nH]c34)cc2)cc1OC
active: growth inhibition [1] 96% | growth inhibition [4] 100%
inactive: inhibition [2] 6% | inhibition [3] -3% | outcome [5] | outcome [6] | outcome [7] | outcome [8]

CC(C)Cc1cn(-c2nc(-c3nc4ccccc4[nH]3)cs2)c2cc(Cl)ccc12
active: growth inhibition [1] 68% | growth inhibition [4] 99%
inactive: inhibition [2] 9% | inhibition [3] -3% | outcome [5] | outcome [6] | outcome [7] | outcome [8]

CCCC(C)c1ccc(N2C(N)=NC(N)=NC2(C)C)cc1 (stereo not drawn)
active: inhibition [2] 51% | growth inhibition [4] 90%
inactive: growth inhibition [1] 7% | inhibition [3] 2% | outcome [5] | outcome [6] | outcome [7] | outcome [8]

N#Cc1ccc(S(=O)(=O)N2C(c3cccc([N+](=O)[O-])c3)C(C(=O)c3ccccc3)N(C3CCCCC3)C2c2cccc([N+](=O)[O-])c2)cc1 (stereo not drawn)
inactive: inhibition [2] 16% | inhibition [3] -1% | outcome [5] | outcome [6] | outcome [7] | outcome [8]
active: growth inhibition [1] 79% | growth inhibition [4] 83%

Cc1cccc(-c2ccc(CNC3CCN(CC4Cn5c(=O)ccc6ccc(F)c4c65)CC3)cn2)c1 (stereo not drawn)
active: growth inhibition [4] 90%
inactive: growth inhibition [1] 2% | inhibition [2] -2% | inhibition [3] -2% | outcome [5] | outcome [6] | outcome [7] | outcome [8]

Cc1cc(C2CCN(CCCCNC(=O)c3ccc(-c4ccc(C#N)cc4)cc3)CC2)c(C)cc1OCCO
active: growth inhibition [1] 68% | growth inhibition [4] 96%
inactive: inhibition [2] 20% | inhibition [3] 2% | outcome [5] | outcome [6] | outcome [7] | outcome [8]

COc1cc2nc(N3CCC(CNC(=O)c4ccc(OC(F)(F)F)cc4)CC3)nc(N)c2cc1OC
active: growth inhibition [1] 98% | growth inhibition [4] 100%
inactive: inhibition [2] 16% | inhibition [3] -3% | outcome [5] | outcome [6] | outcome [7] | outcome [8]

CN1CCN(c2cc3c(Nc4ccc5c(cnn5Cc5ccccc5)c4)ncnc3cn2)CC1
inactive: growth inhibition [1] 35% | inhibition [2] 9% | inhibition [3] 5% | outcome [5] | outcome [6] | outcome [7] | outcome [8]
active: growth inhibition [4] 88%

COc1ccc2nccc([C@@H](O)CN3CCC(NC(=O)/C=C/c4ccnc5ccccc45)CC3)c2c1
active: growth inhibition [4] 91%
inactive: growth inhibition [1] 12% | inhibition [2] 19% | inhibition [3] -1% | outcome [5] | outcome [6] | outcome [7] | outcome [8]

Oc1ccc2[nH]c(-c3cccc(F)c3)nc2c1CN1CCC(O)(c2ccccc2)CC1
active: growth inhibition [1] 72% | growth inhibition [4] 97%
inactive: inhibition [2] 21% | inhibition [3] -1% | outcome [5] | outcome [6] | outcome [7] | outcome [8]

CN(C)CCNCc1ccc(-c2ccc(-c3nc4ccc(F)cc4[nH]3)cc2)cc1
inactive: inhibition [2] 8% | inhibition [3] -4% | outcome [5] | outcome [6] | outcome [7] | outcome [8]
active: growth inhibition [1] 99% | growth inhibition [4] 101%

O=C(Cc1cccc(Cl)c1)Nc1ccc(N2CCC(NCc3ccc4ncccc4c3)CC2)cc1
inactive: growth inhibition [1] 8% | inhibition [2] 10% | inhibition [3] -1% | outcome [5] | outcome [6] | outcome [7] | outcome [8]
active: growth inhibition [4] 81%

FC(F)(F)c1ccc2nc(-c3ccc(-c4cccc(CN5CCN(CCN6CCOCC6)CC5)c4)cc3)[nH]c2c1
inactive: inhibition [2] 47% | inhibition [3] -6% | outcome [5] | outcome [6] | outcome [7] | outcome [8]
active: growth inhibition [1] 77% | growth inhibition [4] 98%

CCC(CC)N1CCN(CC(=O)Nc2ccc([N+](=O)[O-])cc2C(=O)Nc2cccc(OC)c2)CC1
inactive: growth inhibition [1] 35% | inhibition [2] 35% | inhibition [3] 0% | outcome [5] | outcome [6] | outcome [7] | outcome [8]
active: growth inhibition [4] 100%

CCCCC(=O)Nc1nonc1-c1ccc(OCC)c(OCC)c1
inactive: inhibition [2] 9% | inhibition [3] -1% | outcome [5] | outcome [6] | outcome [7] | outcome [8]
active: growth inhibition [1] 95% | growth inhibition [4] 101%

O=C(Nc1ccc(N2CCN(c3ncccc3C(F)(F)F)CC2)nc1)c1cccs1
inactive: growth inhibition [1] 40% | inhibition [2] 7% | inhibition [3] -7% | outcome [5] | outcome [6] | outcome [7] | outcome [8]
active: growth inhibition [4] 83%

CC(C)CC(C)NC(=O)C1Cc2c([nH]c3ccc(F)cc23)C2(CCN(Cc3ccccc3)CC2)N1 (stereo not drawn)
inactive: growth inhibition [1] 49% | inhibition [2] 18% | inhibition [3] 7% | outcome [5] | outcome [6] | outcome [7] | outcome [8]
active: growth inhibition [4] 97%

CC(=O)c1ccccc1OCCSc1nnc(Cc2cccs2)n1C1CCCCC1
inactive: growth inhibition [1] 1% | inhibition [2] 19% | inhibition [3] -5% | outcome [5] | outcome [6] | outcome [7] | outcome [8]
active: growth inhibition [4] 87%

O=C(Nc1ccc(S(=O)(=O)N2CCCC2)cc1)c1cc(-c2cccnc2)nc2ccc(Cl)cc12
inactive: inhibition [2] 4% | inhibition [3] -6% | outcome [5] | outcome [6] | outcome [7] | outcome [8]
active: growth inhibition [1] 95% | growth inhibition [4] 97%

CCOc1cc(N)c2nc3ccc([N+](=O)[O-])cc3cc2c1
active: growth inhibition [1] 78% | inhibition [2] 73% | growth inhibition [4] 100%
inactive: inhibition [3] 7% | outcome [5] | outcome [6] | outcome [7] | outcome [8]

Cc1ccc(Cn2c(N3CCC(C(=O)NCc4cccs4)CC3)nc3ccccc32)cc1
active: growth inhibition [1] 71% | growth inhibition [4] 99%
inactive: inhibition [2] -4% | inhibition [3] -1% | outcome [5] | outcome [6] | outcome [7] | outcome [8]

CN(C)c1ccc(CN2CCC(CNC(=O)c3cc(-c4cccc(C(F)(F)F)c4)cs3)C2)cc1 (stereo not drawn)
inactive: growth inhibition [1] 34% | inhibition [2] 39% | inhibition [3] 0% | outcome [5] | outcome [6] | outcome [7] | outcome [8]
active: growth inhibition [4] 96%

c1ccc(Oc2ccc(Nc3ccnc(Nc4cccc(CNCCCN5CCOCC5)c4)n3)cc2)cc1
active: growth inhibition [1] 50% | growth inhibition [4] 100%
inactive: inhibition [2] -1% | inhibition [3] -1% | outcome [5] | outcome [6] | outcome [7] | outcome [8]

CC(C)(C)OC(=O)[C@H](CC(N)=O)NC(=O)c1ccc(-c2ccc(-c3nc4ccc(C(F)(F)F)cc4[nH]3)s2)cc1
inactive: inhibition [3] -2% | outcome [5] | outcome [6] | outcome [7] | outcome [8]
active: growth inhibition [1] 88% | inhibition [2] 62% | growth inhibition [4] 94%

COc1cc(Nc2nccc(N3CCC(NS(=O)(=O)c4ccc(NC(C)=O)cc4)CC3)n2)cc(OC)c1OC
active: growth inhibition [4] 91%
inactive: growth inhibition [1] 42% | inhibition [2] -5% | inhibition [3] -3% | outcome [5] | outcome [6] | outcome [7] | outcome [8]

CS(=O)(=O)CCN(CCS(C)(=O)=O)Cc1ccc(-c2ccc3ncnc(Nc4ccc(OCc5cccc(F)c5)c(Cl)c4)c3c2)o1
active: growth inhibition [4] 90%
inactive: growth inhibition [1] 27% | inhibition [2] -2% | inhibition [3] -3% | outcome [5] | outcome [6] | outcome [7] | outcome [8]

COc1cccc(CN2CCC3(CC2)CN(C(=O)Nc2ccc(Cl)c(Cl)c2)C3)c1
inactive: growth inhibition [1] 2% | inhibition [2] 29% | inhibition [3] 2% | outcome [5] | outcome [6] | outcome [7] | outcome [8]
active: growth inhibition [4] 97%

CCCCCc1cnc2nc(N)nc(N)c2c1C
inactive: growth inhibition [1] 23% | inhibition [3] -3% | outcome [5] | outcome [6] | outcome [7] | outcome [8]
active: inhibition [2] 64% | growth inhibition [4] 96%

Cn1c(NC(=O)C2CCC(CNC(=O)c3ccc(O)c(-c4ccc(Cl)c(Cl)c4)c3)CC2)nc2ccccc21 (stereo not drawn)
inactive: inhibition [2] 40% | inhibition [3] 1% | outcome [5] | outcome [6] | outcome [7] | outcome [8]
active: growth inhibition [1] 100% | growth inhibition [4] 99%

c1csc(-c2ccc3c(c2)CC(NCc2c[nH]c4cnccc24)C3)c1 (stereo not drawn)
active: growth inhibition [4] 100%
inactive: growth inhibition [1] 34% | inhibition [2] 9% | inhibition [3] -1% | outcome [5] | outcome [6] | outcome [7] | outcome [8]

CCN(CC)S(=O)(=O)c1ccc(Cl)c(C(=O)Nc2ccc3nc(C)sc3c2)c1
inactive: inhibition [2] 9% | inhibition [3] -4% | outcome [5] | outcome [6] | outcome [7] | outcome [8]
active: growth inhibition [1] 94% | growth inhibition [4] 96%

O=C(CCCCCNC(=O)c1ccc(O)c(-c2cccc(C(F)(F)F)c2)c1)NCCN1CCCCC1
active: growth inhibition [4] 99%
inactive: growth inhibition [1] 0% | inhibition [2] -5% | inhibition [3] 4% | outcome [5] | outcome [6] | outcome [7] | outcome [8]

O=C1OC2(CCN(Cc3cccc(-c4ncc[nH]4)c3)CC2)CN1CCNCc1ccccc1
inactive: growth inhibition [1] -1% | inhibition [2] -8% | inhibition [3] -1% | outcome [5] | outcome [6] | outcome [7] | outcome [8]
active: growth inhibition [4] 94%
